# Rows were chosen to be rich in hits. Some 11% of all compounds tested hit in one or more screens of this group.
# HP1b chromo inh: HTS for Inhibitors of HP1-beta Chromodomain Interactions with Methylated Histone Tails; Chromobox protein homolog 1 (Homo sapiens), P83916; AlphaScreen HP1-beta / biotin-H3K9me3 peptide binding; Potency, µM (highest dose often 114 µM), inactives show top-dose activity change, negative = inhibition, actives largely listed as inhibitors; 390,000 compounds, 0.56% hits; AID 540317, 2011; also: nearly all actives have a fitted effect of over 70% in size
#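 Compound inhibition of the preformed complex between 50 nM HP1-beta and 50 nM biotinylated H3K9me3 peptide was read by AlphaScreen. Buffer was PBS pH 7.4 with 0.01% Tween-20. Incubations ran 30 min at room temperature, with 10 ug/mL donor/acceptor beads.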
# BAZ2B inh: qHTS Assay for Inhibitors of BAZ2B | Bromodomain adjacent to zinc finger domain protein 2B (Homo sapiens), Q9UIF8 | AlphaScreen BAZ2B-H3K14Ac peptide displacement | Potency, µM (titrated, usually from 114 µM), without a hit: at the highest dose activity change, negative = inhibition, most hits filed as inhibitors | 360,000 compounds, 4.4% hits; also: % is scaled to controls: 0 for no effect and ±100 for the full control effect; nearly all actives have a fitted effect of over 60% in size
#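 AlphaScreen displacement: compounds (up to 110uM) incubated 30 min at room temperature with a preformed 50 nM BAZ2B/50 nM biotinylated H3K14Ac peptide complex in PBS pH 7.4 with Tween-20. Donor and acceptor beads at 10 ug/mL final added, 20 min light-protected before reading.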
# G9a inh: qHTS Assay for Inhibitors of Histone Lysine Methyltransferase G9a; 350,000 compounds, 8.8% hits; Potency, µM (series often up to 102 µM), without a hit: at the top dose activity, negative = inhibition, usual class: inhibitors; AID 504332, 2011; Histone-lysine N-methyltransferase EHMT2 (Homo sapiens), Q96KQ7; G9a H3K9 monomethylation, AlphaScreen, 2 h; also: % is scaled to controls: 0 for no effect and ±100 for the full control effect; nearly all actives have a fitted effect of over 75% in size
#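 G9a (20 nM) was preincubated 15 min with compound, then reacted 2 h at room temperature with 500 nM biotin-H3K9 peptide and 20 µM SAM. Monomethyl-H3K9 detected by AlphaScreen using anti-H3K9me1 antibody.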
# JMJD2A Tudor: qHTS Assay for Inhibitors of JMJD2A-Tudor Domain; Potency, µM (top dose mostly 114 µM), for the others: at the top dose activity change, negative = inhibition, hits mostly inhibitors; 390,000 compounds, 4.4% hits; AlphaScreen JMJD2A-Tudor / H3K4me3 peptide binding; also: % is scaled to controls: 0 for no effect and ±100 for the full control effect; nearly all actives have a fitted effect of over 50% in size
# Target sequence (O75164 whole entry, looked up, the tested form may be a part): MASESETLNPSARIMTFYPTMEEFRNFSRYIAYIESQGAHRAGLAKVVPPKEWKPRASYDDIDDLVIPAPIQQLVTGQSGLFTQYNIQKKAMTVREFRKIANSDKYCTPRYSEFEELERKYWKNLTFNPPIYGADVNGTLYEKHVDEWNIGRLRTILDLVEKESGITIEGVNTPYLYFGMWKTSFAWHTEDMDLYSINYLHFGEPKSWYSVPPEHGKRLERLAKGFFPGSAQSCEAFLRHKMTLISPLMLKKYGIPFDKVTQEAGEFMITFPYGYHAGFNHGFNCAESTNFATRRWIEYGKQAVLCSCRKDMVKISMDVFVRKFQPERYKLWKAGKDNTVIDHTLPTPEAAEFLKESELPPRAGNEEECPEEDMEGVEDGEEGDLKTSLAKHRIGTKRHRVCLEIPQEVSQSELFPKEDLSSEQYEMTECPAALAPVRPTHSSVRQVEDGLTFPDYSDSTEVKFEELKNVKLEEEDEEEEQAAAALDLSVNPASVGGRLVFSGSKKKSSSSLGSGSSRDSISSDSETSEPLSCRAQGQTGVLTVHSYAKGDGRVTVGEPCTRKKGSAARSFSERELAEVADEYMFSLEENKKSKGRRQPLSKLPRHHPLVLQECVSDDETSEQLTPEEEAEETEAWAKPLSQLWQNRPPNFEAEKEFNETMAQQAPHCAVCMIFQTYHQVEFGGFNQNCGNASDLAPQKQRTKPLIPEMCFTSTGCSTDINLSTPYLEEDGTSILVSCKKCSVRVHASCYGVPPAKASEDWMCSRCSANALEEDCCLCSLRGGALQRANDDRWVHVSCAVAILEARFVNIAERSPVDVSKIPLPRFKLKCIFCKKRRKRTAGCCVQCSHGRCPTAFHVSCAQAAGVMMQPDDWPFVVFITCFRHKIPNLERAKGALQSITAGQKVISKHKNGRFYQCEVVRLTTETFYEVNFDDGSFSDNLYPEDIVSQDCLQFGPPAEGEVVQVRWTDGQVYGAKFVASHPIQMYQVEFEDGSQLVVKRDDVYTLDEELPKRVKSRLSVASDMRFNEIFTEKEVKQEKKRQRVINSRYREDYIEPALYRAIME
# VDR inh: Inhibitors of the vitamin D receptor (VDR): qHTS; Vitamin D3 receptor (Homo sapiens), P11473; VDR-SRC2-3 peptide fluorescence polarization, 2 h; Potency, µM, inactives show max response, negative = inhibition, usual class: inhibitors; 400,000 compounds, 0.93% hits; also: % is scaled to controls: 0 for no effect and ±100 for the full control effect
#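 VDR–SRC2-3 interaction, FP format. Cmpds 23 nl via pintool, brief spin, 2 h ambient incubation.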
# PLK1 PBD block: qHTS for Inhibitors of PLK1-PDB (polo-like kinase 1 - polo-box domain): Primary Screen. Serine/threonine-protein kinase PLK1 (Homo sapiens), P53350. Plk1 PBD binding of FITC phosphopeptide, fluorescence polarization. Potency, µM, for the others: max response, negative = inhibition, most hits filed as inhibitors. 360,000 compounds, 2.8% hits; also: series mostly up to about 57 µM; % is scaled to controls: 0 for no effect and ±100 for the full control effect; nearly all actives have a fitted effect of over 65% in size
# Active calls of the source: *; u = inconclusive; x = not tested or not shown; [ ] = dose if it differs, or a comment. Calls follow the shape of the dose curve; as a rule, active = well fitted curve in the direction sought with a large enough effect; inconclusive = small, poorly fitted or top-dose-only effect, or another doubt; inactive = no such curve, though single readings can be large; an effect the other way counts as inactive or inconclusive. Potency is read from the fitted curve at half-maximal effect.
SMILES,HP1b chromo inh,BAZ2B inh,G9a inh,JMJD2A Tudor,VDR inh,PLK1 PBD block
O=C(CSc1nc2cc(Cl)ccc2s1)N1CCN(C(=O)c2ccco2)CC1,20%,-9%,45µM*,-20%,7%,-16%
COC(=O)c1ccc([C@H]2Nc3ccc(S(=O)(=O)Nc4ccc(C)cc4)cc3[C@H]3C=CC[C@H]32)cc1,-11%,u,3.5µM*,u,-17%,x
COc1ccc2c(c1)O[C@H](c1ccc3c(c1)OCO3)[C@@H](OC(=O)Nc1ccc(OC(F)F)cc1)C2=O,x,x,x,x,-2%,x
CCOc1ccccc1NC(=O)C(NCC1(N2CCCCC2)CCCCC1)c1ccccc1 (stereo not drawn),-9%,79µM*,-6%,79µM*,-12%,-4%
COC(=O)c1ccc2c(c1)N(C)S(=O)(=O)c1cnc(SCC(=O)C(C)(C)C)nc1-2,24%,-15%,5µM*,-18%,-16%,-1%
O=C(O)CCn1c(-c2ccccc2)cc2c1CCCC2=O,29%,-2%,50µM*,-18%,-19%,-3%
O=C(NCCN1CCNCC1)c1ccccn1,17%,u,45µM*,1.1µM*,0%,0%
Cc1nc2ccccc2cc1C(=O)NCc1ccc(F)cc1,39%,-1%,20%[0.0925 µM],0%,-17%,0%
CN1CCN(NC(=O)CN2C(=O)/C(=C/c3ccccc3Cl)SC2=S)CC1,-11%,u,u,u,2%,u
Cc1ccccc1N1C(S)=C(C#N)C(=O)NC12CCCCC2,24%,4%,35µM*,-21%,32µM*,-5%
Cc1ccc(C(C)C)c(OCC(O)CN2CCOCC2)c1 (stereo not drawn),37%,15%,2%,-9%,6%,-1%
COc1ccc(CCNC(=O)CSc2nnc(-c3ccco3)c(-c3ccco3)n2)cc1OC,x,45µM*,8.9µM*,x,x,x
Cc1nc(NC(=O)C2CCCCC2C(=O)O)sc1C (stereo not drawn),32%,-11%,51%,-1%,5%,-2%
CCn1cc2nc(SCC(=O)Nc3ccccc3F)n(Cc3ccc(C)cc3)c(=O)c2n1,7%,-13%,u,-14%,-9%,x
COn1c(=O)c(-c2cccs2)[n+]([O-])c2ccccc21,48%,-21%,-2%[12.7 µM],2%,0%,2.1µM*
CC(=O)Nc1ccc(S(=O)(=O)N2CCSc3ccccc32)cc1,7%,x,x,-9%,12%,-4%
O=C(Nc1nc(-c2ccco2)c(-c2ccco2)s1)c1c(F)cccc1Cl,u,40µM*,u,50µM*,10%,-24%
CC(C)(C)C1CCC(=NNc2ccc(S(N)(=O)=O)cc2[N+](=O)[O-])CC1 (stereo not drawn),-7%,u,25µM*,u,-25%,-3%
Cc1cc(Cn2ccnc2)c(C)c([N+](=O)[O-])c1Cn1ccnc1,31%,79µM*,11%,-9%,13%,-13%
COc1ccc(N2CCN(S(=O)(=O)c3cc4c(cc3C)NC(=O)CO4)CC2)cc1,33%,15%,x,-17%,-11%,-1%
Cc1ccc(C(=O)COC(=O)C(Cc2c[nH]c3ccccc23)NC(=O)c2ccc(C(C)(C)C)cc2)cc1 (stereo not drawn),6%,-9%,u,-31%,-5%,x
CC(C)N1CCN(Cc2ccc(Sc3nncn3C)o2)CC1CCO (stereo not drawn),20%,-1%,-35%,0%,0%,-16%
O=C(c1ccccc1)c1cnc2ccc(Cl)cc2c1N1CCOCC1,-1%,u,50µM*,u,-1%,-5%

# High-throughput results (PubChem BioAssay)
